Positions count from the first letter of the chain named.
Each sequence was assayed against T1, SALL4 ZFC4 WT (HT-SELEX) (Mus musculus, UniProt Q8BX22 870-940) (assay: HT-SELEX; high values mean tight binding). Conditions: protein: recombinant; vector His6-GST; dsDNA, one strand shown.
T1 sequence: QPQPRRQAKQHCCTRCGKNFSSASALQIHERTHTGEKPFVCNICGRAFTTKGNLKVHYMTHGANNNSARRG
In short: (§1)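 Recombinant mouse SALL4 zinc finger cluster 4 (residues 870–940, 1 µg), purified, was mixed with library DNA (1.5 µg in the first cycle, 200 ng thereafter) in 100 µl of buffer containing 10 mM Tris–HCl pH 7.5, 50 mM NaCl, poly(dI-dC) and DTT, and left for 10 min at room temperature. Complexes were captured on Ni2+ beads, washed, amplified by PCR and reselected for up to 6 cycles in triplicate, after which MiSeq sequencing and a 6-mer scan followed. Binding signal is the read fraction of each canonical k-mer, given as fold change relative to the starting random library.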
With TAGAAA the binding signal was 2.03 ± 0.103 fold-change vs cycle 0. In the case of CATCCC, the binding signal is reported as 0.525 ± 0.0193 fold-change vs cycle 0. With ACCACA the binding signal was 0.701 ± 0.0312 fold-change vs cycle 0. AGTAGC showed a binding signal of 0.643 ± 0.0074 fold-change vs cycle 0. TATCGA was tested, and the binding signal was 1.23 ± 0.0345 fold-change vs cycle 0. In the case of AATCTG, the binding signal is reported as 1.22 ± 0.0563 fold-change vs cycle 0. With AGATGA the binding signal was 1.49 ± 0.0331 fold-change vs cycle 0. Work on ACAAAA yielded a binding signal of 1.6 ± 0.0623 fold-change vs cycle 0. In the case of AACTGT, the binding signal is reported as 1.31 ± 0.0453 fold-change vs cycle 0. CTAACA was tested, and the binding signal was 1.32 ± 0.0481 fold-change vs cycle 0. For ACGGTA, the binding signal was 0.715 ± 0.031 fold-change vs cycle 0. With TCATAA the binding signal was 3.28 ± 0.256 fold-change vs cycle 0. Work on GAGACC yielded a binding signal of 0.414 ± 0.0124 fold-change vs cycle 0. For AAGATT, the binding signal was 2.05 ± 0.0988 fold-change vs cycle 0. CAGTCA was tested, and the binding signal was 0.794 ± 0.0288 fold-change vs cycle 0. For CTTACA, the binding signal was 1.41 ± 0.0514 fold-change vs cycle 0. CATTCC showed a binding signal of 0.85 ± 0.0367 fold-change vs cycle 0. Work on AATTTA yielded a binding signal of 2.91 ± 0.251 fold-change vs cycle 0. CATGTA showed a binding signal of 1.28 ± 0.0897 fold-change vs cycle 0. CAAAAC gave a binding signal of 0.936 ± 0.0391 fold-change vs cycle 0. For AAGTAT, the binding signal was 2.21 ± 0.135 fold-change vs cycle 0. With AGGATC the binding signal was 0.876 ± 0.0353 fold-change vs cycle 0. CAGGAA gave a binding signal of 0.785 ± 0.0392 fold-change vs cycle 0. GATTAA was tested, and the binding signal was 2.07 ± 0.127 fold-change vs cycle 0. In the case of AGCCTA, the binding signal is reported as 0.614 ± 0.0322 fold-change vs cycle 0. With ACCACG the binding signal was 0.351 ± 0.0168 fold-change vs cycle 0. In the case of AAGAGA, the binding signal is reported as 1.45 ± 0.0335 fold-change vs cycle 0. TAGGCA gave a binding signal of 0.578 ± 0.0216 fold-change vs cycle 0. ACAGTG was tested, and the binding signal was 0.745 ± 0.062 fold-change vs cycle 0. AGGTAC showed a binding signal of 0.804 ± 0.0355 fold-change vs cycle 0. Work on GATTGA yielded a binding signal of 1.34 ± 0.0367 fold-change vs cycle 0. Work on GCTGAA yielded a binding signal of 0.582 ± 0.0146 fold-change vs cycle 0. With CAAGTC the binding signal was 0.742 ± 0.0124 fold-change vs cycle 0. Sequence ACACTA has a binding signal of 1.26 ± 0.0187 fold-change vs cycle 0. Sequence CGATTC has a binding signal of 0.682 ± 0.0336 fold-change vs cycle 0. For GTGGAA, the binding signal was 0.745 ± 0.0414 fold-change vs cycle 0. In the case of CGACTC, the binding signal is reported as 0.311 ± 0.0133 fold-change vs cycle 0. GATCGA was tested, and the binding signal was 0.664 ± 0.0531 fold-change vs cycle 0. For AGAAGA, the binding signal was 1.43 ± 0.0638 fold-change vs cycle 0. Work on AGACGA yielded a binding signal of 0.675 ± 0.0154 fold-change vs cycle 0.

Each sequence was assayed against T2, SALL4 ZFC4 R900W (HT-SELEX) (Mus musculus, UniProt Q8BX22 870-940, R900W) (assay: HT-SELEX; high values mean tight binding). Conditions: protein: recombinant; vector His6-GST; dsDNA, one strand shown.
T2 sequence: T1 sequence with R31W
In short: as §1
With TAGAAA the binding signal was 1.91 ± 0.061 fold-change vs cycle 0. CATCCC showed a binding signal of 0.59 ± 0.0178 fold-change vs cycle 0. Work on ACCACA yielded a binding signal of 0.793 ± 0.0317 fold-change vs cycle 0. AGTAGC was tested, and the binding signal was 0.756 ± 0.0367 fold-change vs cycle 0. TATCGA gave a binding signal of 1.2 ± 0.0508 fold-change vs cycle 0. AATCTG gave a binding signal of 1.28 ± 0.0883 fold-change vs cycle 0. Work on AGATGA yielded a binding signal of 1.6 ± 0.074 fold-change vs cycle 0. In the case of ACAAAA, the binding signal is reported as 1.61 ± 0.0945 fold-change vs cycle 0. Work on AACTGT yielded a binding signal of 1.39 ± 0.0174 fold-change vs cycle 0. For CTAACA, the binding signal was 1.48 ± 0.0428 fold-change vs cycle 0. With ACGGTA the binding signal was 0.817 ± 0.0376 fold-change vs cycle 0. With TCATAA the binding signal was 2.06 ± 0.0751 fold-change vs cycle 0. Sequence GAGACC has a binding signal of 0.5424 ± 0.00269 fold-change vs cycle 0. Sequence AAGATT has a binding signal of 2.08 ± 0.121 fold-change vs cycle 0. Sequence CAGTCA has a binding signal of 0.925 ± 0.0192 fold-change vs cycle 0. CTTACA was tested, and the binding signal was 1.55 ± 0.0884 fold-change vs cycle 0. Work on CATTCC yielded a binding signal of 0.949 ± 0.0747 fold-change vs cycle 0. With AATTTA the binding signal was 2.35 ± 0.145 fold-change vs cycle 0. CATGTA gave a binding signal of 1.37 ± 0.0595 fold-change vs cycle 0. With CAAAAC the binding signal was 1.06 ± 0.0573 fold-change vs cycle 0. AAGTAT gave a binding signal of 2.14 ± 0.158 fold-change vs cycle 0. AGGATC gave a binding signal of 1.01 ± 0.0497 fold-change vs cycle 0. CAGGAA showed a binding signal of 0.921 ± 0.0224 fold-change vs cycle 0. GATTAA gave a binding signal of 1.99 ± 0.123 fold-change vs cycle 0. With AGCCTA the binding signal was 0.728 ± 0.0355 fold-change vs cycle 0. Sequence ACCACG has a binding signal of 0.428 ± 0.0163 fold-change vs cycle 0. In the case of AAGAGA, the binding signal is reported as 1.67 ± 0.0544 fold-change vs cycle 0. Sequence TAGGCA has a binding signal of 0.648 ± 0.0255 fold-change vs cycle 0. ACAGTG gave a binding signal of 0.869 ± 0.0495 fold-change vs cycle 0. With AGGTAC the binding signal was 0.942 ± 0.0186 fold-change vs cycle 0. Work on GATTGA yielded a binding signal of 1.46 ± 0.0217 fold-change vs cycle 0. GCTGAA was tested, and the binding signal was 0.67 ± 0.0322 fold-change vs cycle 0. CAAGTC was tested, and the binding signal was 0.878 ± 0.025 fold-change vs cycle 0. With ACACTA the binding signal was 1.3934 ± 0.0013 fold-change vs cycle 0. CGATTC gave a binding signal of 0.738 ± 0.0472 fold-change vs cycle 0. GTGGAA showed a binding signal of 0.83 ± 0.0233 fold-change vs cycle 0. For CGACTC, the binding signal was 0.391 ± 0.0309 fold-change vs cycle 0. Work on GATCGA yielded a binding signal of 0.763 ± 0.0206 fold-change vs cycle 0. With AGAAGA the binding signal was 1.64 ± 0.118 fold-change vs cycle 0. Work on AGACGA yielded a binding signal of 0.786 ± 0.0316 fold-change vs cycle 0.

Each sequence was assayed against T3, SALL4 ZFC4 G921D (HT-SELEX) (Mus musculus, UniProt Q8BX22 870-940, G921D) (assay: HT-SELEX; high values mean tight binding). Conditions: protein: recombinant; vector His6-GST; dsDNA, one strand shown.
T3 sequence: T1 sequence with G52D
In short: as §1
TAGAAA gave a binding signal of 1.69 ± 0.141 fold-change vs cycle 0. In the case of CATCCC, the binding signal is reported as 0.652 ± 0.049 fold-change vs cycle 0. In the case of ACCACA, the binding signal is reported as 0.841 ± 0.0188 fold-change vs cycle 0. AGTAGC showed a binding signal of 0.856 ± 0.0498 fold-change vs cycle 0. TATCGA gave a binding signal of 1.22 ± 0.03 fold-change vs cycle 0. With AATCTG the binding signal was 1.25 ± 0.0941 fold-change vs cycle 0. With AGATGA the binding signal was 1.46 ± 0.104 fold-change vs cycle 0. In the case of ACAAAA, the binding signal is reported as 1.5 ± 0.125 fold-change vs cycle 0. AACTGT gave a binding signal of 1.34 ± 0.0563 fold-change vs cycle 0. Work on CTAACA yielded a binding signal of 1.41 ± 0.0893 fold-change vs cycle 0. For ACGGTA, the binding signal was 0.852 ± 0.0147 fold-change vs cycle 0. TCATAA showed a binding signal of 1.84 ± 0.154 fold-change vs cycle 0. Work on GAGACC yielded a binding signal of 0.643 ± 0.0507 fold-change vs cycle 0. AAGATT showed a binding signal of 1.88 ± 0.183 fold-change vs cycle 0. Sequence CAGTCA has a binding signal of 0.946 ± 0.028 fold-change vs cycle 0. For CTTACA, the binding signal was 1.43 ± 0.0941 fold-change vs cycle 0. Work on CATTCC yielded a binding signal of 0.981 ± 0.031 fold-change vs cycle 0. Sequence AATTTA has a binding signal of 2.04 ± 0.225 fold-change vs cycle 0. With CATGTA the binding signal was 1.35 ± 0.123 fold-change vs cycle 0. CAAAAC was tested, and the binding signal was 1.08 ± 0.0366 fold-change vs cycle 0. AAGTAT was tested, and the binding signal was 1.87 ± 0.204 fold-change vs cycle 0. Work on AGGATC yielded a binding signal of 1.07 ± 0.0215 fold-change vs cycle 0. CAGGAA gave a binding signal of 0.918 ± 0.0252 fold-change vs cycle 0. GATTAA gave a binding signal of 1.77 ± 0.188 fold-change vs cycle 0. With AGCCTA the binding signal was 0.832 ± 0.0333 fold-change vs cycle 0. Work on ACCACG yielded a binding signal of 0.523 ± 0.0453 fold-change vs cycle 0. AAGAGA showed a binding signal of 1.48 ± 0.103 fold-change vs cycle 0. TAGGCA gave a binding signal of 0.751 ± 0.038 fold-change vs cycle 0. ACAGTG showed a binding signal of 0.895 ± 0.0488 fold-change vs cycle 0. For AGGTAC, the binding signal was 0.9735 ± 0.00829 fold-change vs cycle 0. Work on GATTGA yielded a binding signal of 1.43 ± 0.0387 fold-change vs cycle 0. Work on GCTGAA yielded a binding signal of 0.774 ± 0.0356 fold-change vs cycle 0. CAAGTC gave a binding signal of 0.942 ± 0.0196 fold-change vs cycle 0. With ACACTA the binding signal was 1.36 ± 0.0513 fold-change vs cycle 0. CGATTC showed a binding signal of 0.84 ± 0.0386 fold-change vs cycle 0. For GTGGAA, the binding signal was 0.871 ± 0.012 fold-change vs cycle 0. Work on CGACTC yielded a binding signal of 0.53 ± 0.0873 fold-change vs cycle 0. In the case of GATCGA, the binding signal is reported as 0.91 ± 0.0578 fold-change vs cycle 0. Work on AGAAGA yielded a binding signal of 1.47 ± 0.162 fold-change vs cycle 0. In the case of AGACGA, the binding signal is reported as 0.86 ± 0.0237 fold-change vs cycle 0.

— paper PMC9838217, “Structure of SALL4 zinc finger domain reveals link between AT-rich DNA binding and Okihiro syndrome”
